# The list is not random: actives were taken first. Their share in the collection is about 5.7%.
# ssDAF-12 act = S. stercoralis DAF-12 activation, primary screen; HEK293 ssDAF-12/GRIP1 lit1-tk-luc reporter, luminescence; % of 3 µM dafachronic acid response; activation, % at 6.8 µM; 370,000 compounds, 1% hits; AID 652126;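 active means activation above the mean over all tested compounds plus 3 SD, cut at about 0.9% in these data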;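 further: 0% = DMSO-only wells and 100% = 3 µM delta7-dafachronic acid wells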
# DAX1 inh-1 = inhibitors of human orphan nuclear receptor DAX1 (NR0B1). HEK293 Gal4-DAX1 luciferase reporter, luminescence. inhibition, % at 6.75 µM. 340,000 compounds, 0.99% hits;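 active means inhibition above the mean over all tested compounds plus 3 SD, cut at about 4.2% in these data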;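 further: 0% = DAX1-transfected cells with DMSO and 100% = empty-vector control cells with DMSO; inhibition shows as a rise in luminescence from relieved DAX1 repression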
# Target sequence (P51843 207-470 limits assumed): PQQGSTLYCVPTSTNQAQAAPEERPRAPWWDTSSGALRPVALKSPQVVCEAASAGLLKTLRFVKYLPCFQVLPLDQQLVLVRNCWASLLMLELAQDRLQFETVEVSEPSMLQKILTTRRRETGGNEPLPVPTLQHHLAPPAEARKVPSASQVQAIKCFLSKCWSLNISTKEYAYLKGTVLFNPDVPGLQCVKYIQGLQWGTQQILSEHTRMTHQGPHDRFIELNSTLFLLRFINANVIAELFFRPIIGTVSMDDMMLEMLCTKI
# hcDAF-12 act = activators of H. contortus DAF-12 nuclear receptor; AID 652067; activation, % at 6.8 µM; HEK293 hcDAF-12 lit1-tk-luc reporter, luminescence; 0% DMSO, 100% Δ7-dafachronic acid; 370,000 compounds, 1.4% hits;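 active means activation above the mean of all tested compounds plus 3 SD, cut at about 5.5% in these data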;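 further: 100% = response to 3 µM Δ7-dafachronic acid high control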
# AHR act = activators of human aryl hydrocarbon receptor. P35869. AHR-responsive luciferase reporter cells, luminescence. activation, % at 5 µM. 320,000 compounds, 2.5% hits; in the data active means activation above about 47%;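 further: 0% = vehicle wells and 100% = reference agonist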
# hgDAF12 agonist = hgDAF-12 agonism, primary luciferase screen. HEK293 GAL4-hgDAF12 UAS-luciferase reporter, agonist luminescence; normalized to butyrate control. activation, % at 6.8 µM. 370,000 compounds, 1.8% hits;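 active means activation above a cutoff set at the mean of all screened compounds plus 3 SD, cut at about 10% in these data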;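 further: 0% = DMSO wells and 100% = sodium butyrate wells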
# DAX1 inh-2 = DAX1 (NR0B1) inhibition, primary screen; HEK293T StAR-luciferase reporter, SF-1/DAX-1 repression relief; inhibition, % at 6.8 µM; 370,000 compounds, 1.1% hits;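 active means inhibition above the mean over all tested compounds plus 3 SD, cut at about 3.6% in these data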;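 further: 0% = DAX-1 cells with DMSO and 100% = cells lacking DAX-1 with DMSO; higher inhibition means more luminescence from relief of DAX-1 repression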
# LXRb hcDAF ctr = LXR-beta agonism as hcDAF-12 counter-screen; shares compounds with hcDAF-12 act; 3,400 tested, under 10 active; HEK293 Gal4-LXR tk-luc reporter, luminescence, 24 h; normalized: DMSO 0%, positive control 100%; activation, % at 6.8 µM;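 active means mean percent activation of the reporter above a cutoff set as the average over tested compounds plus their standard deviation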
# Target sequence (P55055 whole entry, looked up, the tested form may be a part): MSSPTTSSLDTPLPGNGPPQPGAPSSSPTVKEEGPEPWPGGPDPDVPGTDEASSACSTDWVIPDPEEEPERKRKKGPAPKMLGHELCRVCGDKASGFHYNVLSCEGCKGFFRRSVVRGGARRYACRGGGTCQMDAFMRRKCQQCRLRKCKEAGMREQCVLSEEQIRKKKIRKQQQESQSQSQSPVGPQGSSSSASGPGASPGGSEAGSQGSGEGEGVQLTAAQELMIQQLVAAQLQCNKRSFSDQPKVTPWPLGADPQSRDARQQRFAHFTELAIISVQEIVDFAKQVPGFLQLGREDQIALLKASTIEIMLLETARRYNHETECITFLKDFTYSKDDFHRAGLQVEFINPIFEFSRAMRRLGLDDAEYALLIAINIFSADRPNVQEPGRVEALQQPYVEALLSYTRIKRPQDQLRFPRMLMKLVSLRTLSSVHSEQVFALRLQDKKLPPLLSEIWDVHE
# hcDAF12 conf = confirmation of H. contortus DAF-12 agonists. shares compounds with hcDAF-12 act. HEK293 hcDAF-12 lit1-tk-luc reporter, luminescence; % of Δ7-dafachronic acid response. activation, % at 6.8 µM. 3,400 compounds, 61% hits;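 active means mean activation across triplicate tests above the threshold derived from the earlier primary screen, cut at about 5.5% in these data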;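 further: 0% = DMSO only wells and 100% = 3 µM Δ7-dafachronic acid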
# hgDAF12 conf = confirmation of H. glycines DAF-12 agonists; shares compounds with hgDAF12 agonist; HEK293 GAL4-hgDAF12 luciferase reporter, agonist mode; percent of butyrate response; activation, % at 6.8 µM; 3,300 compounds, 80% hits;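 active means mean activation over triplicate wells above the hit cutoff derived from the earlier primary screen, cut at about 11% in these data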;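 further: 0% = DMSO low control and 100% = 2 mM sodium butyrate high control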
# LXRb DAF12 ctr = activates human LXR-beta, counter-screen for DAF-12 agonists. shares compounds with hgDAF12 agonist. HEK293 Gal4-LXR luciferase reporter, 24 h. activation, % at 6.8 µM. 3,300 tested, under 10 active;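 active means mean activation of the triplicate above a set limit carried over from the primary screen, none filed active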
# The depositor's hits bear a star; . = no result given.
SMILES,ssDAF-12 act,DAX1 inh-1,hcDAF-12 act,AHR act,hgDAF12 agonist,DAX1 inh-2,LXRb hcDAF ctr,hcDAF12 conf,hgDAF12 conf,LXRb DAF12 ctr
COc1cc(/C=N/N(C)c2ccccc2)ccc1O,0.5,2.5,7.5*,35.1,16.9*,2.7,1.8,8.2*,18.2*,1.0
Clc1cccc(-c2nnc(-c3ccccc3)o2)c1,1.9*,1.2,14.3*,65.3*,15.8*,2.4,1.5,11.4*,22.8*,1.1
Nc1ncnc2c1C1(CCCCC1)Cc1ccccc1-2,-1.3,-0.2,-3.1,-3.6,1.8,-1.1,.,.,.,.
Brc1ccc(-n2cnc(-c3ccccc3)c2)cc1,0.2,5.4*,7.2*,13.6,20.5*,2.8,1.1,2.9,20.5*,1.1
COc1cc(CN(C(=O)c2ccco2)C2CCS(=O)(=O)C2)cc(OC)c1OC (stereo not given),-1.6,0.2,3.4,-2.0,0.9,0.7,.,.,.,.
CSc1ccccc1-c1nnc(-c2ccc(C)cc2)o1,1.7*,2.1,10.3*,20.9,14.5*,3.4,0.9,8.8*,15.0*,0.5
CC(C)Cc1cc(C(=O)Nc2cccc(O)c2)no1,-0.1,-4.7,8.4*,-4.4,18.3*,3.5,1.4,6.5*,18.6*,1.1
Cc1[nH]c2ccccc2c1N=Nc1cccc(C(=O)O)c1,2.9*,1.9,12.3*,24.4,13.9*,4.2*,0.8,7.6*,19.1*,0.6
O=C(NC(=S)Nc1ccccc1N1CCCCC1)c1ccccc1,-1.2,-0.7,0.3,33.5,-2.8,-0.8,.,.,.,.
CC(OC(=O)/C=C/c1cccc(F)c1)C(=O)NC1CCCCC1C (stereo not given),-1.1,0.4,-0.5,-1.7,-1.6,-0.7,.,.,.,.
COc1ccc(NC(=O)C2(C)Cc3c(-c4ccc(N(C)C)cc4)ccnc3O2)cn1 (stereo not given),-1.5,.,-0.8,.,-0.6,-1.1,.,.,.,.
CC1=CN2C(=N)/C(=C/c3ccc(C)o3)C(=O)N=C2S1,0.2,1.7,14.9*,26.1,20.1*,4.0*,1.2,5.4,11.6*,0.8
Cc1cc(NC(=O)c2cc3cccc([N+](=O)[O-])c3[nH]2)ccc1F,-0.1,9.7*,7.7*,64.8*,14.2*,2.4,0.9,7.1*,13.4*,0.8
Cc1ccc(C2=NN(S(C)(=O)=O)C(c3cccs3)C2)cc1 (stereo not given),0.3,2.7,7.6*,6.9,14.4*,1.7,0.9,4.9,14.1*,0.4
CCOC(=O)c1c(NC(=O)c2nn(CC)cc2Br)sc(C)c1C,-1.3,-0.9,3.0,15.0,0.1,0.4,.,.,.,.
CN(C)C1C(=O)c2ccccc2C1=O,-1.0,-0.1,-0.9,-3.0,0.9,-0.3,.,.,.,.
CC(C)c1ccc(NC(=O)COc2ccc(F)cc2C(=O)c2cnn(-c3ccccc3)c2)cc1,2.2*,1.2,12.2*,24.0,18.0*,4.1*,0.9,13.7*,17.4*,0.5
COc1ccc(OC)c(NC(=O)COC(=O)CN(C)S(=O)(=O)c2ccc(C)cc2)c1,-1.2,2.0,0.8,0.7,-0.1,-0.3,.,.,.,.
Cc1ccc(-c2nc3cc(N)ccc3o2)cc1Br,-0.1,3.4,6.7*,21.8,14.9*,1.2,1.8,8.0*,18.7*,1.0
Cn1c(O)c(N=NC(=O)c2ccccc2O)c2ccccc21,1.6*,1.3,11.3*,38.6,22.0*,3.4,1.0,12.6*,16.6*,0.8
COc1cccc(C(=O)N[C@H](C(=O)N2CCC[C@H]2C(=O)NCc2ccccc2)C2CCCCC2)c1,-0.9,.,-0.7,.,0.1,-0.5,.,.,.,.
Cn1c(=O)n(CCOc2ccc([N+](=O)[O-])cc2)c2ccccc21,-0.8,0.6,-0.2,-4.2,4.6,-0.1,.,.,.,.
Cc1noc(C)c1C(=O)Nc1ccc(F)cc1F,-1.5,-0.3,-1.7,-4.5,-0.4,-0.3,.,.,.,.
CC(=Nc1ccccc1)c1sc2ccccc2c1O,2.1*,3.4,19.7*,13.2,16.8*,2.3,1.8,10.6*,26.3*,1.6
COC(=O)CCCn1cc(CN2CC(N3CCCC3)CS2(=O)=O)nn1 (stereo not given),-0.7,.,-0.3,.,4.1,1.3,.,.,.,.
SMILES,ssDAF-12 act,DAX1 inh-1,hcDAF-12 act,AHR act,hgDAF12 agonist,DAX1 inh-2,LXRb hcDAF ctr,hcDAF12 conf,hgDAF12 conf,LXRb DAF12 ctr
Cc1[nH]n(-c2ccccc2)c(=O)c1N=Nc1cccc(C(=O)O)c1,2.2*,-3.4,8.9*,1.2,13.8*,3.0,1.4,12.2*,14.5*,1.0
COc1ccc(NC(=S)Nc2cc(C)ccn2)c(OC)c1,1.5*,3.5,13.6*,26.9,13.8*,2.6,1.0,12.2*,19.2*,0.7
Cc1cccc(NC(=O)/C(C#N)=C/c2ccccc2O)n1,0.8,1.0,4.6,.,7.6,1.2,.,.,.,.
COc1ccccc1C(=O)NNC(=O)c1ccccc1F,1.5*,1.2,11.3*,37.4,16.3*,2.6,1.0,10.7*,14.9*,0.6
CC(C)(C)OC(=O)N[C@H](/C=C/c1ccccc1)C(=O)OC(C)(C)C,-1.6,-0.6,-1.4,-0.9,1.8,0.6,.,.,.,.
CC(=O)c1cc2c(C)c(C(=O)c3ccccc3)oc2cc1O,1.7*,1.4,7.5*,12.3,26.4*,4.0*,1.8,5.8*,21.1*,1.1
Cc1nc2nc(-c3ccc(F)cc3)cn2nc1C,0.1,0.0,7.1*,3.2,14.0*,3.2,1.3,4.8,12.3*,0.7
CC1(c2ccc(NC(=O)c3ccccc3F)cc2)CC1(Cl)Cl (stereo not given),0.6,4.3*,9.6*,35.8,17.3*,2.5,1.3,6.3*,15.7*,0.7
CC(C)c1[nH]nc2c1C(c1cccc(C(F)(F)F)c1)NC2=O (stereo not given),-1.6,.,-1.4,.,1.8,-0.6,.,.,.,.
Cc1cc(C)c2c(N)c(C(=O)Nc3ccc(F)cc3)sc2n1,0.4,2.7,8.8*,44.4,13.6*,3.0,1.9,16.5*,24.2*,1.3
CCSc1cc(C)nc2c(-c3ccccc3)cnn12,2.4*,3.8,13.4*,25.0,17.5*,4.0*,1.1,10.9*,15.4*,0.8

# From PubChem
